# The panel holds about 79,000 compounds, 15% with a hit somewhere; the sample as a whole holds those more often. A number with no mark means an inactive call. The source made the active and inactive calls. No stated cut-off is given here; in the data, active means growth inhibition above about 70%; inactive means the rest.
# Key:
# [1] = NCI Yeast Anticancer Drug Screen. Data for the mlh1 rad18 strain (AID 175); conditions: S. cerevisiae mlh1 rad18 strain growth inhibition, hits give high values
# Procedure, shortened: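 Genetically defined yeast (DNA repair-deficient) exposed to compounds; growth inhibition determined relative to vehicle.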
# [2] = NCI Yeast Anticancer Drug Screen. Data for the rad18 strain (AID 177); conditions: S. cerevisiae rad18 mutant growth inhibition, hits give high values
# Procedure, shortened: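 Vehicle-treated cultures served as the baseline for scoring compound-induced growth inhibition in DNA-repair-mutant yeast.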
# [3] = NCI Yeast Anticancer Drug Screen. Data for the rad52 strain (AID 147);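 further: 0% = growth of vehicle-treated control cultures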; conditions: S. cerevisiae rad52 mutant growth inhibition, hits give high values
# Procedure, shortened: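 The repair-mutant yeast strain was incubated with compounds, then growth was read and inhibition derived relative to vehicle.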
# [4] = NCI Yeast Anticancer Drug Screen. Data for the wt1 strain (AID 149);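 further: 0% = growth of vehicle-treated wt1 cultures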; conditions: S. cerevisiae wt1 strain (SPY 50644) growth inhibition, hits give high values
# Procedure, shortened: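 The wt1 strain was treated with compounds, and growth was compared with vehicle-treated cultures to give inhibition.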
# [5] = NCI Yeast Anticancer Drug Screen. Data for the mgt1 strain (AID 153); conditions: S. cerevisiae mgt1 mutant growth inhibition, hits give high values
# Procedure, shortened: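 Vehicle-normalized growth inhibition is determined in mgt1 yeast, a strain selected for a defined alteration in DNA repair or cell cycle control.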
# [6] = NCI Yeast Anticancer Drug Screen. Data for the rad50 strain (AID 155);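 further: 0% = growth of vehicle-only cultures of the same strain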; conditions: S. cerevisiae rad50 strain growth inhibition, hits give high values
# Procedure, shortened: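 Cells are treated with compound, grown, and their growth is then scored against vehicle-only cultures of the same repair-deficient yeast strain.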
# [7] = NCI Yeast Anticancer Drug Screen. Data for the mec2-1 strain (AID 157); conditions: S. cerevisiae mec2-1 strain, hits give high values
# Procedure, shortened: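 Mutant yeast (mec2-1) grown with compound; growth inhibition relative to vehicle control reported.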
# [8] = NCI Yeast Anticancer Drug Screen. Data for the rad14 strain (AID 159);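 further: 0% = growth of vehicle-treated control cultures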; conditions: S. cerevisiae rad14 strain growth inhibition, hits give high values
# Procedure, shortened: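 Readout: yeast growth inhibition, referenced to vehicle-only cultures. Strain bears a defined alteration in DNA damage repair.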
# [9] = NCI Yeast Anticancer Drug Screen. Data for the sgs1 mgt1 strain (AID 161);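 further: 0% = growth of cultures given vehicle only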; conditions: S. cerevisiae sgs1 mgt1 strain, hits give high values
# Procedure, shortened: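 Percent growth inhibition was derived by comparing compound-exposed mutant yeast with vehicle-exposed cultures. The strain carries alterations in DNA damage repair.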
# [10] = NCI Yeast Anticancer Drug Screen. Data for the CLN2oe strain (AID 163);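 further: 0% = growth of vehicle-only control cultures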; conditions: S. cerevisiae CLN2oe strain, hits give high values
# Procedure, shortened: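 Compounds are applied to yeast harbouring a defined cell-cycle control change; reduced growth compared with vehicle-treated controls gives the value.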
# [11] = NCI Yeast Anticancer Drug Screen. Data for the cln2 rad14 strain (AID 165);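 further: 0% = growth equal to vehicle treated cultures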; conditions: S. cerevisiae cln2 rad14 strain, hits give high values
# Procedure, shortened: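 Readout is yeast growth inhibition versus vehicle-treated controls, using a strain with cln2 and rad14 alterations exposed to compound.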
# [12] = NCI Yeast Anticancer Drug Screen. Data for the bub3 strain (AID 167); conditions: S. cerevisiae bub3 mutant strain, hits give high values
# Procedure, shortened: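 Part of a panel of yeast mutants defective in DNA damage repair or cell cycle regulation. Each strain is grown with compound, and inhibition is calculated relative to solvent-treated cultures.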
# [13] = NCI Yeast Anticancer Drug Screen. Data for the wt2 strain (AID 169);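 further: 0% = growth of vehicle-treated yeast cultures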; conditions: S. cerevisiae wt2 strain growth inhibition, hits give high values
# Procedure, shortened: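 Against vehicle-treated controls, the growth of yeast exposed to each compound was compared, and the inhibition was recorded.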
# [14] = NCI Yeast Anticancer Drug Screen. Data for the mlh1 strain (AID 171);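 further: 0% = growth of vehicle-treated control cultures of the same strain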; conditions: S. cerevisiae mlh1 strain growth inhibition, hits give high values
# Procedure, shortened: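 Measured: yeast growth. Reference: vehicle-treated controls. Organism: strain with a defined alteration affecting DNA damage repair or cell cycle control, treated with compound.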
# [15] = NCI Yeast Anticancer Drug Screen. Data for the sgs1 strain (AID 173);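 further: 0% = growth of vehicle-only control cultures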; conditions: S. cerevisiae sgs1 mutant, hits give high values
# Procedure, shortened: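 Each compound was added to cultures of the altered yeast strain. Growth was recorded, and inhibition was derived by comparison with vehicle controls.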
# [16] = at 5.0 µM (retest, dose inferred, filed as 0.5)
# [17] = at 50.0 µM (retest, dose inferred, filed as 5.0)
structure (smiles),measurement,setting,value
CCC/C(Cl)=N\OC(=O)Nc1cccc(C(F)(F)F)c1,growth inhibition,[1]; [16],-10%
same,growth inhibition,[1]; [17],99% (active)
same,growth inhibition,[1]; at 50.0 µM,83.7% (active)
same,growth inhibition,[2]; at 1.2 µM,-7%
same,growth inhibition,[2]; at 3.7 µM,-8%
same,growth inhibition,[2]; at 11.0 µM,-7%
same,growth inhibition,[2]; at 33.0 µM,-16%
same,growth inhibition,[2]; at 100.0 µM,2%
CCc1ncnc2cc(OCC3CO3)c(OC)cc12 (centres undefined),growth inhibition,[3]; at 1.2 µM,7%
same,growth inhibition,[3]; at 3.7 µM,46%
same,growth inhibition,[3]; at 11.0 µM,66%
same,growth inhibition,[3]; at 33.0 µM,82% (active)
same,growth inhibition,[3]; at 100.0 µM,87% (active)
same,growth inhibition,[4]; at 1.2 µM,-9%
same,growth inhibition,[4]; at 3.7 µM,8%
same,growth inhibition,[4]; at 11.0 µM,3%
same,growth inhibition,[4]; at 33.0 µM,6%
same,growth inhibition,[4]; at 100.0 µM,20%
same,growth inhibition,[5]; at 1.2 µM,-14%
same,growth inhibition,[5]; at 3.7 µM,-8%
same,growth inhibition,[5]; at 11.0 µM,-3%
same,growth inhibition,[5]; at 33.0 µM,22%
same,growth inhibition,[5]; at 100.0 µM,48%
same,growth inhibition,[6]; at 1.2 µM,23%
same,growth inhibition,[6]; at 3.7 µM,44%
same,growth inhibition,[6]; [16],72% (active)
same,growth inhibition,[6]; at 11.0 µM,72% (active)
same,growth inhibition,[6]; at 33.0 µM,85% (active)
same,growth inhibition,[6]; [17],92% (active)
same,growth inhibition,[6]; at 50.0 µM,84.3% (active)
same,growth inhibition,[6]; at 100.0 µM,91% (active)
same,growth inhibition,[7]; at 1.2 µM,2%
same,growth inhibition,[7]; at 3.7 µM,6%
same,growth inhibition,[7]; [16],26%
same,growth inhibition,[7]; at 11.0 µM,22%
same,growth inhibition,[7]; at 33.0 µM,75% (active)
same,growth inhibition,[7]; [17],92% (active)
same,growth inhibition,[7]; at 50.0 µM,89.4% (active)
same,growth inhibition,[7]; at 100.0 µM,91% (active)
same,growth inhibition,[8]; at 1.2 µM,0%
same,growth inhibition,[8]; at 3.7 µM,1%
same,growth inhibition,[8]; at 11.0 µM,46%
same,growth inhibition,[8]; at 33.0 µM,85% (active)
same,growth inhibition,[8]; at 100.0 µM,94% (active)
same,growth inhibition,[9]; [16],79% (active)
same,growth inhibition,[9]; [17],93% (active)
same,growth inhibition,[9]; at 50.0 µM,82.7% (active)
same,growth inhibition,[10]; at 1.2 µM,20%
same,growth inhibition,[10]; at 3.7 µM,15%
same,growth inhibition,[10]; at 11.0 µM,27%
same,growth inhibition,[10]; at 33.0 µM,30%
same,growth inhibition,[10]; at 100.0 µM,52%
same,growth inhibition,[11]; [16],17%
same,growth inhibition,[11]; [17],79% (active)
same,growth inhibition,[11]; at 50.0 µM,79.1% (active)
same,growth inhibition,[12]; at 1.2 µM,17%
same,growth inhibition,[12]; at 3.7 µM,-7%
same,growth inhibition,[12]; [16],10%
same,growth inhibition,[12]; at 11.0 µM,2%
same,growth inhibition,[12]; at 33.0 µM,12%
same,growth inhibition,[12]; [17],47%
same,growth inhibition,[12]; at 50.0 µM,17.9%
same,growth inhibition,[12]; at 100.0 µM,43%
same,growth inhibition,[13]; at 1.2 µM,-26%
same,growth inhibition,[13]; at 3.7 µM,-15%
same,growth inhibition,[13]; at 11.0 µM,-14%
same,growth inhibition,[13]; at 33.0 µM,13%
same,growth inhibition,[13]; at 100.0 µM,72% (active)
same,growth inhibition,[14]; at 1.2 µM,-4%
same,growth inhibition,[14]; at 3.7 µM,-6%
same,growth inhibition,[14]; at 11.0 µM,9%
same,growth inhibition,[14]; at 33.0 µM,14%
same,growth inhibition,[14]; at 100.0 µM,61%
same,growth inhibition,[15]; at 1.2 µM,31%
same,growth inhibition,[15]; at 3.7 µM,53%
same,growth inhibition,[15]; at 11.0 µM,70% (active)
same,growth inhibition,[15]; at 33.0 µM,82% (active)
same,growth inhibition,[15]; at 100.0 µM,91% (active)
same,growth inhibition,[1]; [16],90% (active)
same,growth inhibition,[1]; [17],95% (active)
same,growth inhibition,[1]; at 50.0 µM,81.2% (active)
same,growth inhibition,[2]; at 1.2 µM,73% (active)
same,growth inhibition,[2]; at 3.7 µM,84% (active)
same,growth inhibition,[2]; at 11.0 µM,92% (active)
same,growth inhibition,[2]; at 33.0 µM,91% (active)
same,growth inhibition,[2]; at 100.0 µM,93% (active)
CC(/C=C/c1ccc(Cl)cc1)=N\NC(=S)NCC(C)C,growth inhibition,[3]; at 1.2 µM,-1%
same,growth inhibition,[3]; at 3.7 µM,-4%
same,growth inhibition,[3]; at 11.0 µM,4%
same,growth inhibition,[3]; at 33.0 µM,5%
same,growth inhibition,[3]; at 100.0 µM,33%
same,growth inhibition,[4]; at 1.2 µM,-2%
same,growth inhibition,[4]; at 3.7 µM,-5%
same,growth inhibition,[4]; at 11.0 µM,1%
same,growth inhibition,[4]; at 33.0 µM,-1%
same,growth inhibition,[4]; at 100.0 µM,21%
same,growth inhibition,[5]; at 1.2 µM,-6%
same,growth inhibition,[5]; at 3.7 µM,-2%
same,growth inhibition,[5]; at 11.0 µM,-4%
same,growth inhibition,[5]; at 33.0 µM,8%
same,growth inhibition,[5]; at 100.0 µM,35%
same,growth inhibition,[6]; at 1.2 µM,-1%
same,growth inhibition,[6]; at 3.7 µM,1%
same,growth inhibition,[6]; [16],1%
same,growth inhibition,[6]; at 11.0 µM,4%
same,growth inhibition,[6]; at 33.0 µM,11%
same,growth inhibition,[6]; [17],42%
same,growth inhibition,[6]; at 50.0 µM,39.8%
same,growth inhibition,[6]; at 100.0 µM,34%
same,growth inhibition,[7]; at 1.2 µM,-2%
same,growth inhibition,[7]; at 3.7 µM,-3%
same,growth inhibition,[7]; [16],-9%
same,growth inhibition,[7]; at 11.0 µM,-4%
same,growth inhibition,[7]; at 33.0 µM,-1%
same,growth inhibition,[7]; [17],7%
same,growth inhibition,[7]; at 50.0 µM,66.7%
same,growth inhibition,[7]; at 100.0 µM,30%
same,growth inhibition,[8]; at 1.2 µM,1%
same,growth inhibition,[8]; at 3.7 µM,-1%
same,growth inhibition,[8]; at 11.0 µM,-2%
same,growth inhibition,[8]; at 33.0 µM,5%
same,growth inhibition,[8]; at 100.0 µM,24%
same,growth inhibition,[9]; [16],46%
same,growth inhibition,[9]; [17],72% (active)
same,growth inhibition,[9]; at 50.0 µM,77.8% (active)
same,growth inhibition,[10]; at 1.2 µM,0%
same,growth inhibition,[10]; at 3.7 µM,-8%
same,growth inhibition,[10]; at 11.0 µM,-8%
same,growth inhibition,[10]; at 33.0 µM,5%
same,growth inhibition,[10]; at 100.0 µM,28%
same,growth inhibition,[11]; [16],3%
same,growth inhibition,[11]; [17],37%
same,growth inhibition,[11]; at 50.0 µM,17.6%
same,growth inhibition,[12]; at 1.2 µM,-1%
same,growth inhibition,[12]; at 3.7 µM,-1%
same,growth inhibition,[12]; [16],27%
same,growth inhibition,[12]; at 11.0 µM,-6%
same,growth inhibition,[12]; at 33.0 µM,5%
same,growth inhibition,[12]; [17],68%
same,growth inhibition,[12]; at 50.0 µM,85.4% (active)
same,growth inhibition,[12]; at 100.0 µM,37%
same,growth inhibition,[13]; at 1.2 µM,-7%
same,growth inhibition,[13]; at 3.7 µM,-5%
same,growth inhibition,[13]; at 11.0 µM,-12%
same,growth inhibition,[13]; at 33.0 µM,-2%
same,growth inhibition,[13]; at 100.0 µM,24%
same,growth inhibition,[14]; at 1.2 µM,-3%
same,growth inhibition,[14]; at 3.7 µM,-5%
same,growth inhibition,[14]; at 11.0 µM,-3%
same,growth inhibition,[14]; at 33.0 µM,7%
same,growth inhibition,[14]; at 100.0 µM,36%
same,growth inhibition,[15]; at 1.2 µM,-13%
same,growth inhibition,[15]; at 3.7 µM,-8%
same,growth inhibition,[15]; at 11.0 µM,-6%
same,growth inhibition,[15]; at 33.0 µM,7%
same,growth inhibition,[15]; at 100.0 µM,34%
same,growth inhibition,[1]; [16],32%
same,growth inhibition,[1]; [17],64%
same,growth inhibition,[1]; at 50.0 µM,77.3% (active)
same,growth inhibition,[2]; at 1.2 µM,-7%
same,growth inhibition,[2]; at 3.7 µM,-4%
same,growth inhibition,[2]; at 11.0 µM,-1%
same,growth inhibition,[2]; at 33.0 µM,3%
same,growth inhibition,[2]; at 100.0 µM,32%
